# Assay results as given in PubChem BioAssay AID652010 (The Scripps Research Institute Molecular Screening Center, 2013).
# Out of some 370,000 compounds screened, about 4,100 (1.1%) were called active. Many of the other results were omitted from the sample, so actives are more common in it than they were. Unmarked numbers belong to inactive results.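 The calls were made as follows: active = inhibition above the mean over all tested compounds plus 3 SD (cut at about 3.6% in these data); inactive = the rest.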
# Assay: DAX1 (NR0B1) inhibitors on StAR promoter, primary screen, cell-based, luminescence, SF-1 (NR5A1), full-length DAX-1 (AID 652010);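 also: 0% = DAX-1 cells with DMSO and 100% = cells lacking DAX-1 with DMSO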
# Conditions: HEK293T StAR-luciferase reporter, SF-1/DAX-1 repression relief; at 6.8 µM; hits give high values
row,SMILES,inhibition
1,Cc1ccc2c(c1)C1CN(C)CCC1N2S(=O)(=O)c1ccc(Oc2ccc([N+](=O)[O-])cc2)cc1 (configuration not stated),-0.52%
2,O=C(Nc1nc2ccc(Cl)cc2s1)c1cc(-c2ccc(Cl)cc2)nc2ccccc12,0.51%
3,O=C(O)c1ccccc1-c1ccccc1C(=O)Nc1ccccc1Br,2.05%
4,O=c1oc(/C=C/c2ccccc2)nc2ccccc12,5.78% (active)
5,COc1cc(CO)ccc1OCC(=O)Nc1cccc2ccccc12,-3.43%
6,CC1CCCN(CC(O)COc2ccc3c(c2)OCO3)C1 (configuration not stated),0.13%
7,COC(=O)C12C=C3CC(c4ccccc4)=C3C(=O)N1Cc1[nH]c3ccccc3c1C2 (configuration not stated),0.17%
8,CCOC(=O)C1CCCN(C(=O)c2cc(-c3cccs3)oc2C)CC1 (configuration not stated),-0.69%
9,COc1ccc(N2CCN(CCNS(=O)(=O)c3ccc(Cl)s3)CC2)cc1,-1.29%
10,O=C(NC(=S)Nc1ccc(Cl)cc1Cl)C1CC1,5.23% (active)
11,COc1cccc(N2CCN(CC(=O)N(C)Cc3ccc(F)cc3)CC2)c1,-0.23%
12,Cc1ccc(C(=O)Nc2ccc(C)c(S(=O)(=O)N(C)C)c2)s1,4.23% (active)
13,CC(=NNC(N)=O)c1ccc(Cl)c(-n2cccc2)c1,-0.18%
14,O=C(Nc1ccccc1)N1CCN(Cc2nc3ccccc3c(=O)[nH]2)CC1,-0.16%
15,COC(=O)[C@]12C[C@H](CC(=O)N3CCOCC3)C(=O)N(Cc3ccc(Cl)cc3Cl)C1=C[C@H](COCc1ccccc1)O[C@@H]2C,-0.57%
16,Clc1ccc(-n2c(COc3ccccc3)nnc2SCc2nc3ccccc3[nH]2)cc1,0.06%
17,COc1cccc(NC(=O)COc2cccnc2[N+](=O)[O-])c1,1.83%
18,COC(=O)C1=C(C)N(Cc2ccc(C(F)(F)F)cc2)C(=NCc2ccc(C(F)(F)F)cc2)NC1c1cccc(Cl)c1 (configuration not stated),0.24%
19,COc1cccc(NC(=O)CCc2nnc3ccc(N4CCC(C)CC4)nn23)c1,-0.5%
20,CCc1ccc(Oc2coc3cc(O)ccc3c2=O)cc1,0.76%
21,CCN(C(=O)CSc1cccc[n+]1[O-])c1ccccc1,-1.71%
22,Cc1ccc(OCCC(=O)Nc2ccc(S(=O)(=O)Nc3nccs3)cc2)cc1,-0.38%
23,N/C(=N\OC(=O)CCC1CCCCC1)c1ccccn1,4.25% (active)

row,SMILES,inhibition
1,O=C1CC[C@@H](COc2ccc3[nH]cc(-c4ccccc4)c3c2-c2ccccc2)N1,-0.82%
2,COc1cc(OC)cc(-c2cc3ccc(F)cc3cn2)c1,1.37%
3,Nc1nonc1-n1nnc(C(=O)N/N=C/c2ccc(Cl)cc2)c1-c1ccc2c(c1)OCO2,0.01%
4,CN(CCc1ccccc1)C(=O)Cn1nc(-c2ccccc2)ccc1=O,-1.5%
5,COc1ccc(C(=O)OCC(=O)Nc2cc(C)on2)cc1F,-1.4%
6,CC1CN/C(=C\C(=O)c2ccc(Br)cc2)C(=O)N1 (configuration not stated),4.26% (active)
7,Cc1ccc(S(=O)(=O)N2C[C@H]3n4c(=O)ccc(=O)n4C[C@H](OC(=O)NC4CCCC4)[C@@]3(O)C2)cc1,-0.77%
8,COc1ccc(C(CNC(=O)c2cccc(NS(=O)(=O)c3ccc(C)c(F)c3)c2)N2CCCC2)cc1 (configuration not stated),2.54%
9,FC(F)(F)Oc1ccc(-c2cn3cccnc3n2)cc1,1.35%
10,CN(C)c1ccc(NC(=O)c2ccncc2)c2ccccc12,-0.26%
11,COc1ccc(Cn2cc(CN3[C@@H](CC(C)C)COc4cc(Br)ccc4S3(=O)=O)nn2)cc1,0.86%
12,C=CCN(CC=C)C(=O)CN1C(=O)c2ccccc2C1=O,-0.48%
13,OC(c1ccccc1)(c1ccccc1)C1CCN(CCCOc2ccc(-c3ccsc3)cc2)CC1,-0.82%
14,C=CCn1c(SCC(N)=O)nnc1-c1ccccc1OC,-0.12%
15,COc1ccc(/C=C2\CC3(OC(C)=O)CCCN2C3)cc1 (configuration not stated),1.13%
16,O=C(NCCN1C(=O)S/C(=C\c2cccnc2)C1=O)c1ccc(S(=O)(=O)N2CCCC2)cc1,-0.2%
17,O=C(CSc1nnc2ccccn12)c1ccccc1,4.08% (active)
18,O=C(CCl)NC1CCCCN(Cc2cccc(C(F)(F)F)c2)C1=O (configuration not stated),-3.93%
19,c1ccc(Cc2c(-c3ccco3)nc3c4ccccc4ccn23)cc1,5.34% (active)
20,Cc1cccc(C)c1NC(=O)c1ccc(CN2CCc3ccccc3C2)cc1,-0.37%
21,CN(C)[C@H]1CCN(c2cccc3c2S(=O)(=O)N2CC[C@H](C2)O3)C1,0.33%
22,COc1ccc(Nc2nc(N)nc(CSC(=S)N3CCC(C)CC3)n2)cc1,0.59%
23,C=CCN1C(=O)[C@@H](CC(=O)NCCCOCCCC)[C@]2(C(=O)OCC)CCCCC/C=C/12,0.1%

row,SMILES,inhibition
1,CNC(=O)c1[nH]cnc1C(=O)N[C@@H](CC(C)C)C(=O)OC(C)(C)C,-0.49%
2,Cc1ccc(Nc2c(F)c(F)c(F)c(F)c2C(=O)O)c(C)c1,0.38%
3,COC(=O)C1CN(CCc2ccccc2)CCS(=O)(=O)N1Cc1cccc(Cl)c1 (configuration not stated),-1.7%
4,Cc1cc(-c2ccccc2)n2nc(C)c(-c3ccccc3)c2n1,0.27%
5,O=C(CSc1nnc(COc2ccccc2)n1Cc1ccco1)c1ccc2ccccc2c1,-1.45%
6,O=C(Nc1ccn(Cc2ccccc2)n1)c1n[nH]c([N+](=O)[O-])c1Cl,5.27% (active)
7,CC1CCN(c2ccc(-c3ccc(NC(=O)c4ccco4)cc3)nn2)CC1,2.92%
8,Cc1nc(N)sc1N=Nc1c(C)n(C)n(-c2ccccc2)c1=O,0.04%
9,CCN(c1ccccc1)S(=O)(=O)c1ccc(OCC(=O)N2CCCC2)cc1,4.72% (active)
10,COc1cc(/C=C/CO)cc(OC)c1O[C@@H]1O[C@H](CO)[C@@H](O)[C@H](O)[C@H]1O,0.72%
11,CC(=O)C1(C(=O)Nc2nccs2)CC(c2ccccc2C(F)(F)F)=NO1 (configuration not stated),-0.45%
12,CCOC(=O)N1CCN(C(=O)C[C@H]2C[C@@]3(C(=O)OC)C(=C[C@H](C(C)(C)C)O[C@@H]3C)N(Cc3ccc(Cl)cc3Cl)C2=O)CC1,-1.88%
13,COc1ccc(N2C(=O)CN=C2Nc2cccc(C)c2C)cc1OC,-0.59%
14,O=C(NCCc1c[nH]c2ccccc12)OCc1cn(-c2c(F)cccc2F)nn1,-0.6%
15,O=C1Nc2ccccc2OC1CC(=O)N1CCCCCCC1 (configuration not stated),-0.39%
16,Cc1c(NC(=O)C(=O)N/N=C/c2cccs2)c(=O)n(-c2ccccc2)n1C,0.14%
17,COC(=O)c1c(C(=O)OC)c2n(c1C)CCS2,0.03%
18,CCCCNC(=O)C[C@@H]1C(=O)N(CCc2ccc(Cl)cc2)C2=CCCC[C@]21C(=O)OCC,-1.99%
19,Cc1ccc(N/C=C/C(=O)c2ccccc2)cc1C,5.15% (active)
20,O=C(NCc1ccco1)C1CCCN(S(=O)(=O)c2ccc(Cl)s2)C1 (configuration not stated),-1.13%
21,COc1cccc(CSc2nnc(-c3cccnc3)n2Cc2ccccc2)c1,1.04%
22,CN(CC(=O)Nc1ccc(C(N)=O)cc1)S(=O)(=O)c1ccc2c(c1)OCCO2,-0.16%
23,CSc1ncnc2c1ncn2CCCNCc1cccs1,0.19%

row,SMILES,inhibition
1,O=S(=O)(c1ccccc1)N1CCC(c2nc3ccccc3o2)CC1,-0.48%
2,COc1ccc(/C=C/C(=O)OCC(=O)N2CCN(S(=O)(=O)c3ccc(C)cc3C)CC2)cc1OC,-1.45%
3,COc1cccc(Cn2cc(COC(=O)Nc3ccc(F)cc3)nn2)c1,-0.2%
4,O=C(CSc1nnc(-c2ccccn2)n1-c1ccc(Cl)cc1)Nc1ccccc1-c1ccccc1,-0.72%
5,Cc1ccc(NC(=S)Nc2ncccc2C)c(C)c1,4.16% (active)
6,O=C(Nc1cccc([N+](=O)[O-])c1)N1CCc2ccccc2C1,4.21% (active)
7,CN(C)c1ccc(NC(=O)NC2CCCCN(Cc3ccc(Cl)cc3)C2=O)cc1 (configuration not stated),-1.13%
8,O=C(NCCc1ccccn1)c1nc(Cn2cc([N+](=O)[O-])cn2)no1,0.2%
9,CN1C(=O)/C(=C/C=C2\SCCN2C)OC1=S,3.87% (active)
10,O=C(CSc1nc2ccccc2s1)N=Nc1c(O)[nH]c2ccccc12,0.2%
11,C/C(=N\NC(=O)c1ccc(NS(=O)(=O)c2cccs2)cc1)c1ccc2ccccc2c1,0.35%
12,COc1ccc([N+](=O)[O-])cc1C1NN=C(c2cccc3ccccc23)S1 (configuration not stated),0.7%
13,O=C(CCSc1ccccc1)N1CCN(c2ccccc2F)CC1,3.74% (active)
14,Cc1ccc2nc(-c3ccccc3)c(CC3CCCCC3)n2c1,3.67% (active)
15,O=C(CSCc1ccccc1)N1CCc2ccccc21,3.64% (active)
16,O=C(Nc1nnc(-c2ccccc2F)s1)c1ccccc1F,0.85%
17,Nc1c(C(=O)Nc2ccc3c(c2)OCCO3)nnn1Cc1ccccc1,11.8% (active)
18,CC(C)c1nc2cc(C(=O)NC(C)c3cnn(C)c3)ccc2o1 (configuration not stated),-0.03%
19,CC(=O)c1ccc(NC(=O)c2sc3nc4n(c(=O)c3c2C)CCCCC4)cc1,4% (active)
20,O=C(NC1CCCC1)C1CSCCS(=O)(=O)N1Cc1ccccc1 (configuration not stated),0.54%
21,COc1ccc(C2CC(=O)C=C(NCC3CCCO3)C2)cc1 (configuration not stated),-0.07%
22,CCCc1cc(C(=O)Nc2ccc(C(=O)OC)cc2)cs1,7.38% (active)
23,COc1ccc(C2=CN(Cc3ccccc3)C(c3ccc(OC)cc3)CC2=O)cc1 (configuration not stated),-1.09%
